Source: paper PMC4552634, “A New Set of Chemical Starting Points with Plasmodium falciparum Transmission-Blocking Potential for Antimalarial Drug Discovery” (PLoS ONE, 2015)
Where two headings read alike, the source gives them in different places. Hit rate of the full screen: of about 13,000 compounds, about 3,200 (25%) showed an effect of 50% or more. This is one part of the list.

Tested on: P. falciparum stage V gametocytes
Design: BacTiter-Glo ATP luminescence viability of purified stage V gametocytes in 384-well plates, per cent inhibition versus DMSO
Conditions: 48 h, 5 µM, inhibitor

SMILES | % Inhibition [%] | % Inhibition (% Inhibition) [%]
CCCc1cc(C)ccc1OCCCON1C(NC(=O)OCC)=NC(NC(=O)OCC)=NC1(C)C [TCMDC-131343] | 12.88 | 
Cc1cc2nc(-c3ccc(/C=C/C(=O)NC4CCCCC4)cc3)[nH]c2cc1C [TCMDC-140435] | -5.542 | 
C=C[C@H]1CN(CCCCCCC)CC[C@H]1CCN(C)c1ccnc2ccc(OC)cc12.O=C(O)C(=O)O [TCMDC-139276] | 8.689 | 
COc1cccc(Nc2nccc(NCC(O)c3cccc(C(F)(F)F)c3)n2)c1 (stereo not drawn) [TCMDC-136584] | 27.05 | 
COc1ccc(Cc2cccc(C(C(=O)NCc3cc(Cl)cc(Cl)c3)N3CCN(C)CC3)c2)cc1 (centres unmarked) [TCMDC-135619] | 76.97 | 
COc1ccc(NC(=O)c2cccc(Br)c2)cc1N1CCN(CCCCCCCN2CCN(c3cc(NC(=O)c4cccc(Br)c4)ccc3OC)CC2)CC1 [TCMDC-139020] | 104.8 | 
N#Cc1ccc(NC(=NCCc2c[nH]c3ccccc23)Nc2ccc(-c3ccccc3)cc2)c(O)c1 [TCMDC-140211] | -66.19 | 
COc1cc2c(cc1C(F)(F)F)N(C(=O)Nc1cc(F)cc(-c3cncnc3)c1)CC2 [TCMDC-139039] | -11.26 | 
Cn1c(N)c(C(=O)CSc2ncc(-c3ccc(F)cc3)n2Cc2ccccc2)c(=O)n(C)c1=O [TCMDC-125101] | 12.63 | 
CN(C)C(CNC(=O)c1cc(-c2ccncc2)c(-c2ccc(Cl)c(O)c2)o1)c1ccccc1 (centres unmarked) [TCMDC-135438] | -15.77 | 
CC(C)Nc1cc(C(=O)N[C@@H](Cc2ccccc2)[C@H](O)CNC(C)(C)c2cccc(C(F)(F)F)c2)cc(N2CCCCS2(=O)=O)c1 [TCMDC-135204] | 0.5792 | 
Clc1ccccc1/C=C/c1cncnc1Nc1ccc2nc(Cc3ccccc3)[nH]c2c1 [TCMDC-138659] | 0.669 | 
Oc1ccccc1CN1CCN(C(c2ccccc2)c2ccccc2)CC1 [TCMDC-124458] | 18.52 | 
COc1ccc(NC(=O)/C=C/c2ccccc2Cl)cc1OCCN1CCC(N2CCCC2)CC1 [TCMDC-140919] | -16.17 | 
Cc1nn(CC(C)C)c2sc(C(=O)Nc3nc(-c4ccccn4)cs3)cc12 [TCMDC-125461] | 62.82 | 
Cc1nnsc1C(=O)Nc1cccc(-c2ccc(-c3nc4cccc(C)c4[nH]3)s2)c1 [TCMDC-137091] | 82.4 | 
COc1cccc(CCc2cccc(CNC(C)=O)c2)c1 [TCMDC-139277] | -0.06569 | 
O=[N+]([O-])c1ccccc1/C=N/Nc1ccnc2cc(Cl)ccc12 [TCMDC-123965] | -67.83 | 
O=C(NCCNc1ccnc(Nc2ccc(F)cc2)n1)Nc1ccc2c(c1)OCO2 [TCMDC-133641] | -26.39 | 
Cn1nc(-c2ccc(CNC3CCc4ccccc43)cc2)c2cnc(NCCN3CCCC3)nc21 (stereo not drawn) [TCMDC-135033] | 65.68 | 
O=C(/C=C/c1ccc(Cl)cc1)NCCCCCN1CCN(C(=O)C=Cc2ccc(Cl)c(Cl)c2)CC1 [TCMDC-135914] | 71.52 | 
OCC1CCCCN1Cc1cccc(-c2cccc(-c3nc4ccccc4[nH]3)c2)c1 (stereo not drawn) [TCMDC-133835] | -3.731 | 

SMILES | % Inhibition [%] | % Inhibition (% Inhibition) [%]
O=C(/C=C/c1ccc(Cl)c(Cl)c1)NCCCCCCN1CCN(C(=O)Nc2ccc(C(F)(F)F)cc2)CC1 [TCMDC-135824] | -51.85 | 
O=C(NCC1Cc2cc(Oc3ccccc3)ccc2O1)c1ccc([N+](=O)[O-])o1 (centres unmarked) [TCMDC-124802] | 28.95 | 
CCN(CC)CCc1ccc2c(=O)cc(CCc3cccc(F)c3F)n(CC(=O)N(C)Cc3ccc(-c4ccc(C(F)(F)F)cc4)cc3)c2c1 [TCMDC-141559] | 137.8 | 
COc1ccccc1CCNc1nc(C)cc(N[C@@H](Cc2ccccc2)C(=O)Nc2ccccc2)n1 [TCMDC-134804] | 36.98 | 
CC(Cc1ccc(OCCN2CCN(c3ccccc3)CC2)cc1)NCC(O)c1cccc(Cl)c1F (centres unmarked) [TCMDC-131531] | 24.37 | 
Cc1cccc2nc(-c3ccc(-c4cccc(NC(=O)Nc5ccsc5)c4)s3)[nH]c12 [TCMDC-133208] | 8.037 | 
CNC(=O)Cc1ccc(C(=O)Nc2cccc(-c3csc(-c4nc5ccccc5[nH]4)c3)c2)cc1 [TCMDC-132395] | -10.74 | 
N#CCCN1CCN(Cc2cccc(-c3ccc(-c4nc5ccc(C(F)(F)F)cc5[nH]4)cc3)c2)CC1 [TCMDC-133844] | -10.1 | 
COc1ccc(NC(=O)[C@H](CC(C)C)Nc2cc(C)nc(NCCc3cccs3)n2)cc1 [TCMDC-134875] | -27.08 | 
c1ccc(-c2ccc(CNCCCNc3nc4ccccc4[nH]3)cc2)cc1 [TCMDC-136061] | 54.24 | 
CCN1CCC(N(Cc2ccc(-c3ccc(C(F)(F)F)cc3)cc2)C(=O)Cn2c(SCc3ccc(F)cc3)nc(=O)c3c2CCC3)CC1 [TCMDC-140976] | 69.1 | 
COc1ccc2nccc([C@@H](O)CN3CCC(NCc4nc5c(cc4F)SCC(=O)N5)C(F)C3)c2c1 (stereo partly drawn) [TCMDC-141681] | -15.96 | 
COc1cc2nc(C)nc(Nc3cccc(Br)c3)c2cc1OC [TCMDC-131939] | -0.682 | 
CCOC(=O)c1ccc(NC(=O)Nc2cccc(-c3cccc(-c4nc5c(C)cccc5[nH]4)c3)c2)cc1 [TCMDC-133264] | -4.791 | 
COC(=O)c1ccc(CC(C)NCC(O)c2cccc(C(F)(F)F)c2)cc1 (centres unmarked) [TCMDC-131435] |  | 22.12
O=S(=O)(NCCN1CCCC1)c1ccc(-c2ccc(CNCc3ccccc3)cc2)cc1F [TCMDC-132236] | 50.96 | 
CCCCCOc1ccc(C=NNc2nc(-c3ccccc3)cc(=O)[nH]2)cc1 [TCMDC-124237] | 29.87 | 
CCN(CC)CCOc1c(Cl)cc(Cl)cc1CNCCCNc1cc(=O)c2ccccc2[nH]1 [TCMDC-139684] | 26.89 | 
N#Cc1ccc(N2CCN(Cc3ccc(-c4ccc(-c5nc6cc(C(F)(F)F)ccc6[nH]5)s4)cc3)CC2)nc1.O=C(O)C(F)(F)F [TCMDC-133110] | -11.35 | 
O=C(Nc1cccc(F)c1)N(Cc1ccc(-c2cccc(CN3CCNCC3)c2)cc1)C1CCN(Cc2ccccc2)CC1 [TCMDC-139638] | 105.9 | 
COc1c(C2CCN(CCN3CCC(CNC(=O)c4ccc(-c5ccc(C#N)cc5)cc4)CC3)CC2)ccc2c1CCCC2 [TCMDC-138859] | 105.9 | 
CC(C)(C)c1ccc(NC(=O)c2ccc(CN3CCCN(Cc4cccc(F)c4)CC3)cc2)cc1 [TCMDC-136431] | -15.47 | 

SMILES | % Inhibition [%] | % Inhibition (% Inhibition) [%]
COc1ccc2nccc([C@@H](O)CN3CCC(NCCc4c[nH]c5ccccc45)CC3)c2c1 [TCMDC-140938] | 7.162 | 
CCN1CCN(Cc2ccc(-c3ccc(NS(=O)(=O)c4cccc5cccnc45)cc3)cc2)CC1 [TCMDC-136479] | -5.672 | 
O=C(Nc1ccc(-c2ccc(CN3CCNCC3)cc2)cc1)c1cccc(Cl)c1 [TCMDC-132590] | 87.95 | 
O=C(Nc1cccc(CN2CCCN(Cc3ccsc3)CC2)c1)c1ccc(Cl)c(Cl)c1 [TCMDC-134581] | -57.04 | 
O=C(Nc1cccc(-c2cccc(-c3nc4ccc(C(F)(F)F)cc4[nH]3)c2)c1)c1cccnc1 [TCMDC-136925] | -23.9 | 
CCNc1cc(C(=O)N[C@@H](Cc2ccco2)[C@H](O)CNC2CCCCC2)cc(N2CCCCS2(=O)=O)c1 [TCMDC-135304] | 34.63 | 
COc1ccc(CN2CCC(NCc3cccc(C(F)(F)F)c3)CC2)cc1 [TCMDC-141652] | 21.67 | 
COc1ccc(CN2CCCC(N3CC4(OC3=O)c3ccccc3-c3ccccc34)C2)c(O)c1 (centres unmarked) [TCMDC-136068] | 22.8 | 
Cc1noc(C)c1-c1cccc(C(=O)NC2CCN(CCNC(=O)C(c3ccccc3)c3ccccc3)CC2)c1 [TCMDC-133354] | 85.49 | 
Cc1cc(C(=O)Nc2ccc(C)c(-c3nc(N(C(=O)c4ccc(F)c(C)c4)C4CCNCC4)nc4c3ccc(=O)n4-c3c(F)cccc3F)c2)ccc1F [TCMDC-135913] | 55.46 | 
Cc1cc(N[C@@H](Cc2ccccc2)C(=O)Nc2ccccc2)nc(Nc2ccccc2)n1 [TCMDC-134736] | -2.834 | 
CCc1cn2c3c(cc(C(=O)N[C@@H](Cc4cccc(Cl)c4)[C@H](O)CNC4CCOCC4)cc13)N(C)S(=O)(=O)CC2 [TCMDC-135650] | 67.17 | 
COc1ccc(-c2ccc(NC(=O)c3ccc(C#N)cc3)cc2)cc1CN1CCCC1 [TCMDC-132519] | 46.41 | 
O=C(Nc1nc2ccc(Cl)cc2s1)c1csnn1 [TCMDC-125073] | -15.98 | 
CCN(CC)CCNc1ccnc2[nH]c3ccc(C)cc3c12 [TCMDC-131833] | -0.1276 | 
COc1ccc(-c2cccc(NC(=O)c3cccc(Cl)c3)c2)cc1CN1CCNCC1 [TCMDC-132613] | 106.1 | 
Cc1[nH]c2ccccc2c1C1=CCN(CCCCC2(C)C(=O)Nc3ccccc32)CC1 (stereo not drawn) [TCMDC-140740] | -83.27 | 
Cc1[nH]c(C)c(-c2cc3ccccc3o2)c(=O)c1Cl [TCMDC-135948] | 11.96 | 
O=S(=O)(NCCN1CCCC1)c1ccc(-c2ccc(CNCc3ccccc3)cc2)cc1 [TCMDC-132228] | 101.6 | 
N#Cc1ccc(N2CCN(Cc3ccc(-c4cccc(-c5nc6ccccc6[nH]5)c4)cc3)CC2)nc1.O=C(O)C(F)(F)F [TCMDC-133918] | 6.117 | 
COc1ccc(CNCc2ccc(-c3cccc(-c4nc5ccccc5[nH]4)c3)cc2)cc1.O=C(O)C(F)(F)F [TCMDC-132546] | 33.45 | 
